# HTR5A ag ctr: HTR5A agonism, opioid heterodimer counter-screen; actives 0.61% (n = 340,000); P47898; HTR5A agonist assay, luminescence, cell-based; activation, % at 9.3 µM; in the data active means activation mostly above about 9.5%, no sharp cut-off; inactive means mostly below about 7.6%;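 further: 0% = cells with vehicle only and 100% = reference agonist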
# Target sequence (P47898 whole entry, looked up): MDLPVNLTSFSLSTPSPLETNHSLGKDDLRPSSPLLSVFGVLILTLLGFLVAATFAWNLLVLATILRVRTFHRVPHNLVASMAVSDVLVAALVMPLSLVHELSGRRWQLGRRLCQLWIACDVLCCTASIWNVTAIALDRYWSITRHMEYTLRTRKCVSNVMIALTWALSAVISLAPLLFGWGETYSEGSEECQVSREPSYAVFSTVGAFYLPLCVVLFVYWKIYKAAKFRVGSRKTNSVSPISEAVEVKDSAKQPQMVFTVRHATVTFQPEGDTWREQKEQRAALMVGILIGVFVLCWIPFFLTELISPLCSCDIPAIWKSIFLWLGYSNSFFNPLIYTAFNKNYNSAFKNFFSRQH
# HTR5A inv ag: HTR5A inverse agonism, opioid heterodimer counter-screen; P47898; HTR5A cell line, luminescence; inhibition, % at 9.3 µM; actives 0.083% (n = 340,000); AID 504634; in the data active means inhibition mostly above about 23%, no sharp cut-off; inactive means mostly below about 18%;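 further: 0% = cells with DMSO and 100% = no-cell wells with DMSO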
# MOR-DOR ag: agonists of human mu-delta opioid receptor heterodimerization | activation, % at 9.3 µM | actives 0.3% (n = 340,000) | cells, OPRM1-OPRD1 heterodimerization, luminescence | P35372+P41143 | AID 504326;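 further: 0% = vehicle-treated cells and 100% = reference agonist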
# OPRM1-OPRD1 inv: inverse agonist of human OPRM1-OPRD1 heterodimerization | actives 0.21% (n = 340,000) | cell-based MOR-DOR heterodimer luminescence, inverse agonism | inhibition, % at 9.3 µM; in the data active means inhibition above about 22%, passing the limit was not always enough;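 further: 0% = cells with DMSO and 100% = wells without cells with DMSO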
# OPRM1-D1 ag cf: confirmation of human OPRM1-OPRD1 heterodimerization agonists. cells, MOR-DOR heterodimerization, luminescence complementation. actives 45% (n = 830). shares compounds with MOR-DOR ag. activation, % at 9.3 µM;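 further: 0% = vehicle-treated cells and 100% = reference agonist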
# HTR5A ag counter: activates human HTR5A in OPRM1-OPRD1 agonist counter-screen. shares compounds with MOR-DOR ag. HTR5A agonist counterscreen, cell luminescence. activation, % at 9.3 µM. actives 8% (n = 830). AID 504905; in the data active means activation above about 17%;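 further: 0% = vehicle-treated cells and 100% = reference agonist response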
# Active calls of the source: *; i = inactive; nt = not tested or not shown. A selection: hits, their analogues and other compounds. The true share with any hit is near 1.1%. Unless noted, no stated cut-off is given here; in the data, active means activation above about 18%; inactive means the rest.
SMILES,HTR5A ag ctr,HTR5A inv ag,MOR-DOR ag,OPRM1-OPRD1 inv,OPRM1-D1 ag cf,HTR5A ag counter
O=C(C=P(c1ccccc1)(c1ccccc1)c1ccccc1)c1ccccc1-c1ccccc1C(=O)C=P(c1ccccc1)(c1ccccc1)c1ccccc1,2,-8,55*,-242,54*,-7
CCOC(=O)C1(CCCc2ccccc2)CCN(Cc2cnc(C)s2)CC1,-1,3,106*,i,1,3
Cc1ccc(Cl)cc1N1CCN(S(=O)(=O)c2ccc(-c3ccc(=O)[nH]n3)o2)CC1,-3,-13,10,-49,nt,nt
Cc1noc(C)c1C(=O)NNc1ccc(C(C)C)cc1,0,5,-5,23,nt,nt
Cc1ccc2oc(C(=O)N(Cc3ccccc3)C3CCS(=O)(=O)C3)c(C)c2c1 (centres undefined),1,-10,20*,-109,2,5
CC(C)(C)c1csc(N/N=C/c2ccc(O)cc2)n1,-1,4,18*,-84,49*,1
Cc1ccc(C(O)C(=O)c2ccco2)cc1 (centres undefined),-3,13,-3,15,nt,nt
Cc1onc(-c2ccc(Cl)cc2)c1-c1ccnc(SCC(=O)Nc2ccc(C(C)C)cc2)n1,2,-6,56*,-294,0,-3
COc1ccc([N+](=O)[O-])cc1NCC(=O)Nc1cc(S(=O)(=O)N2CCCCC2)ccc1C,4,20,-2,8,nt,nt
CCc1ccc(NC(=O)N(CCCN2CCOCC2)Cc2cccs2)cc1,9,-25,34*,-202,47*,-4
O=C(NCCc1ccc(Cl)cc1)C1CCC(CNc2nc(=S)[nH]c3ccccc23)CC1 (centres undefined),-1,3,33*,-175,36*,10
Cc1ccc(-c2cc(C(=O)Nc3ccncc3)c3ccccc3n2)cc1,12,-31,28*,-153,18,15
O=C(Nn1cnnc1)c1ccc(Cl)c(Cl)c1,5,-21,-1,6,nt,nt
Cn1c(=O)[nH]c(=O)c2c1nc(N1CCNCC1)n2Cc1ccccc1,1,-3,-3,13,nt,nt
CCc1nc2ccc(C(=O)N3CCN(c4ccccc4F)CC3)cc2nc1CC,-4,-7,-2,9,nt,nt
COCCN(CCOC)C(=O)CSc1ccc(S(=O)(=O)N2CCN(C)CC2)cn1,-2,5,32*,-138,0,2
CCOC(=O)C1(CCOC)CCN(Cc2ccccc2-c2ccco2)CC1,3,-7,130*,i,33*,7
CCCCOC(=O)Cn1c(-c2ccccc2)nc2ccccc2c1=O,-2,7,3,-18,nt,nt
CC(C)NC(=O)N(C)C[C@@H]1Oc2ccc(NC(=O)CCN3CCOCC3)cc2CC(=O)N([C@@H](C)CO)C[C@@H]1C,6,-19,-3,16,nt,nt
Cc1csc2nc(CN3CCN(CC(=O)N(C)C)CC3)cc(=O)n12,-1,-12,-1,6,nt,nt
Cc1ccc(N(C(=O)C(F)(F)F)C(C(=O)NC2CCCCC2)c2cccs2)cc1 (centres undefined),12,-10,18*,-105,-1,-1
Cc1cc2c(cc1C)C(=O)C(=O)N2,-2,8,-5,24,nt,nt
O=C(c1ccc(Cl)c(S(=O)(=O)N2CCOCC2)c1)N1CCN(c2ccccc2F)CC1,8,-26,-1,5,nt,nt
Cc1ccc(S(=O)(=O)N2CCOCC2)cc1NC(=O)CSc1nnc(NC2CC2)s1,-3,0,-3,13,nt,nt
COc1ccccc1N1CCN(C(=O)c2sc3nc(C)nc(N4CCN(c5ccccn5)CC4)c3c2C)CC1,16,-42,109*,i,134*,-3
COc1ccc(/C=N/n2c(-c3ccco3)nc3ccccc3c2=O)cc1,1,-23,41*,-240,-5,-4
COc1ccc(S(=O)(=O)N2CCCCC2)cc1NC(=O)CSc1ncccn1,5,-29,-5,18,nt,nt
CC(OC(=O)CC(C)c1ccccc1)C(=O)Nc1ccc(Cl)cn1 (centres undefined),-2,5,3,-22,nt,nt
CC(=O)CSc1ccc(-c2nc3cc(C)c(C)cc3[nH]2)cn1,-6,-13,47*,-242,32*,0
CN(C)c1cccc(NC(=O)CCc2ccccc2)c1,5,-29,16,-67,nt,nt

# High-throughput results from PubChem BioAssay.
